Structures are written as SMILES. Out of some 340,000 compounds screened, about 4,200 (1.2%) were called active.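 The calls were made as follows: active = inhibition above the mean of all tested compounds plus 3 SD (cut at about 24% in these data); inactive = the rest.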 For the sample, actives were picked, then their nearest neighbours and some compounds at random.

In this test the target is Platelet-activating factor acetylhydrolase IB subunit alpha2 (Homo sapiens) (UniProt P68402). Briefly: inhibition of PAF acetylhydrolase 1b subunit 2 – biochemical, fluorescence polarization, human, primary screen (AID 492953).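 Also: 0% = enzyme with DMSO and 100% = wells lacking PAFAH1B2.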 The settings on record: recombinant PAFAH1B2, FP-rhodamine activity probe, at 3.39 µM, active compounds read high.
Chain of Platelet-activating factor acetylhydrolase IB subunit alpha2 (Homo sapiens) (P68402 whole entry, looked up): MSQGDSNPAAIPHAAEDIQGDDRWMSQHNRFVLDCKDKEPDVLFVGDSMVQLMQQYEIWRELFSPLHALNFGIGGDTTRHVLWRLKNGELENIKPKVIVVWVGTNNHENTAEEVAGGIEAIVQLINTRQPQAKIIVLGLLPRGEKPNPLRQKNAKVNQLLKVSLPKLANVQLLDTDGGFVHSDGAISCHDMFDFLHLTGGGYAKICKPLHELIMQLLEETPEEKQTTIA
On to `CCN(CC)CCCC(C)n1c2nc(=O)[nH]c(=O)c-2nc2cc(Cl)ccc21` (stereo not drawn), for which the inhibition (as a rule, the relative decrease from the control value, in per cent) is 26% (active).
Turning to `CCCCNC(=O)CN1C(=O)NC(Cc2ccccc2)(Cc2ccccc2)C1=O`, the inhibition was 2.58% (inactive).
On to `Cc1ccc(NS(=O)(=O)c2ccc3c(c2)n(C)c(=O)c(=O)n3C)c(C)c1`, for which the inhibition was 0.65% (inactive).
`O=C(O)CCCCCCCCCC[n+]1ccccc1`: the inhibition is 1.11% (inactive).
Take `Cc1ccc(S(=O)(=O)NC(=O)N2CCCN(Cc3ccc(F)cc3)CC2)cc1`: the inhibition is 9.06% (inactive).
On to `Clc1ccc(CSc2nnc([C@@H]3CCCN3)o2)cc1`, for which the inhibition is 24.3% (active).
Regarding `Cc1ccc(C(=O)OCC(=O)NCc2ccc3c(c2)OCO3)s1`, the inhibition was -1.11% (inactive).
Turning to `O=S1(=O)CCO[C@H]2Cc3ccccc3[C@H]2N1Cc1ccccc1`, the inhibition is 27.8% (active).
`CCCc1cc(=O)[nH]c(SCc2ccc(C#N)cc2)n1`: the inhibition was 25.2% (active).
Regarding `CCCC1OC23CCCCC2C(C#N)(C#N)C1(C#N)C(=N)O3` (stereo not drawn), the inhibition was 29.1% (active).
Consider `COc1ccccc1N1CCN(S(=O)(=O)c2ccc3c(c2)NC(=O)CS3)CC1`, for which the inhibition is -1.51% (inactive).
For the compound `CCn1c(SCC(=O)NC2CC2)nnc1-c1ccccn1`, the inhibition is 8.43% (inactive).
As for `COc1ccc(C(=O)NNc2cc(C)nc(NNC(=O)c3ccc(OC)cc3)n2)cc1`, the inhibition was 24.3% (active).
Take `CC1(C(=O)OCC(=O)Nc2ncc(Cl)cc2Cl)CC1(Cl)Cl` (stereo not drawn): the inhibition was 2.15% (inactive).
As to `CCN(Cc1ccccc1)S(=O)(=O)c1cc2c3c(c1)CCN3C(=O)CC2`, the inhibition is 8.31% (inactive).
The same measure for `Cc1cccc(C=CC(=O)c2ccc(Cl)cc2)c1`: -1.7% (inactive); for `Oc1oc(-c2ccccc2Br)nc1/C=N/c1ccccn1`: 1.69% (inactive); for `O=C1NC[C@@H](c2ccccc2)OC(=O)[C@H](Cc2ccc(F)cc2)CC/C=C/C[C@H]1CC(=O)N(CCO)Cc1ccccc1`: 53.8% (active).
As for `NS(=O)(=O)c1ccc(CCNC(=O)c2ccc(Cl)cc2[N+](=O)[O-])cc1`, the figure is -2.98% (inactive); as for `COCc1[nH]nc2c1C(C1C=CCCC1)C(C#N)=C(N)O2` (stereo not drawn), 4.96% (inactive); as for `COc1ccc(-c2c(C)cc3oc(=O)cc(-c4ccccc4)c3c2C)cc1C=O`, -1.53% (inactive).
In the case of `CC(=O)NCC(=O)N(Cc1ccco1)C1(C(=O)NC2CCCC2)CCCCC1`, the inhibition is 1.82% (inactive).
Turning to `Cc1nc2nc(C)c(NS(=O)(=O)c3ccc(C(C)(C)C)cc3)c(=O)n2[nH]1`, the inhibition is 16.3% (inactive).
For `Cc1c(C)c2c(OCC(=O)N[C@@H](C(=O)O)c3ccccc3)cc3c(c2oc1=O)CCC(C)(C)O3`, the inhibition is 38% (active).
For the compound `CCN(CC(=O)Nc1c(F)cccc1F)C(=O)c1ccc(-c2ccccc2)cc1`, the inhibition was 3.05% (inactive).
The same measure for `CCCc1[nH]nc2c1C(C1CC=CCC1)C(C#N)=C(N)O2` (stereo not drawn): 27.5% (active); for `CC(OC(=O)/C=C/c1ccccc1)C(=O)NC1CCCCC1C` (stereo not drawn): 1.18% (inactive); for `CC(=O)OCC(=O)C1(O)CCC2C3CC(C)C4=CC(=O)CCC4(C)C3C(O)CC21C` (stereo not drawn): 1.34% (inactive).
For the compound `CCCCCCSc1nsc(N)n1`, the inhibition is 3.17% (inactive).
With `COc1ccc2c(c1)c(=Cc1ccc(N(C)C)cc1)c1cc(-c3ccccc3)[n+](C)n12`, the inhibition was -27.4% (inactive).
In the case of `COc1ccc(CCNC(=O)CN2CCC(n3nnc4cc(F)ccc43)CC2)cc1OC`, the inhibition was 4.75% (inactive).
The same measure for `N/C(=N\OC(=O)CCc1ccccc1)c1ccc(Cl)cc1`: 63.8% (active); for `COCC1CCCN(Cc2nc(-c3ccc4c(c3)OCO4)no2)C1` (stereo not drawn): 3.45% (inactive); for `Cc1nn(-c2ccccc2)c(C)c1/C=N/NC(=O)CSc1nc2ccccc2c(=O)n1-c1ccccc1`: 2.37% (inactive).
In the case of `COc1cccc(CC(=O)OCC(=O)NCc2ccc3c(c2)OCO3)c1`, the inhibition was 8.95% (inactive).
As for `O=C(NCCc1ccccn1)c1nc(Cn2cc([N+](=O)[O-])cn2)no1`, the inhibition was -4.12% (inactive).
Regarding `O=C(O)CC/C(=C\c1cc2c(cc1Br)OCO2)c1nc2ccccc2s1`, the inhibition was 27.5% (active).
As for `CCCC1NC(=S)NC(C)=C1C(C)=O` (stereo not drawn), the figure is -9.47% (inactive); as for `Nc1cccnc1Sc1ccccc1`, 4.02% (inactive); as for `O=C(NCc1cccc(Cl)c1)C1=CC=CN2CCS(=O)(=O)N=C12`, 6% (inactive).
In the case of `CC(Oc1ccc(Cl)cc1)C(=O)OCC(=O)Nc1ncc(Cl)cc1Cl` (stereo not drawn), the inhibition was 30.6% (active).
For `O=C(NCCc1c[nH]c2ccccc12)c1cc2ccccc2oc1=O`, the inhibition is 6.1% (inactive).
The same measure for `CC1(C)Cc2ccccc2/C(=C/C(=O)c2ccccc2)N1`: -0.07% (inactive); for `O=C(O)c1ccc(-n2cccc2)cc1O`: 4.37% (inactive); for `C=CC[C@@H](CC(=O)N[C@H](CO)Cc1ccccc1)C(=O)N[C@H](C)COC(=O)[C@@H](CC=C)Cc1ccc(F)cc1`: 26.8% (active).
The same measure for `CC(=O)N1CCN(S(=O)(=O)c2cccc(C(=O)NC3CCC(C)CC3)c2)CC1` (stereo not drawn): 5.89% (inactive).
The same measure for `CSCCC(NC(=O)COc1ccccc1)C(=O)N1CCN(c2cccc(C(F)(F)F)c2)CC1` (stereo not drawn): 7.1% (inactive).
`CCOCc1nnc(NC(=O)CSc2ccc(C)cc2)s1`: the inhibition is -28.2% (inactive).
With `Cc1ccc(C(=O)CN2C(=O)NC3(CCOc4ccccc43)C2=O)s1` (stereo not drawn), the inhibition was -1.4% (inactive).
`O=C(N/N=C/c1cccnc1)c1ccc(NC(=O)c2ccc(F)cc2)cc1`: the inhibition was -2.15% (inactive).
For `CC/C(=C(/c1ccccc1)c1ccc(OCC[N+](C)(C)C)cc1)c1ccccc1`, the inhibition was 8.4% (inactive).
With `COc1ccc(NS(=O)(=O)c2ccc(O)c(C(=O)OCC(=O)NC3CCCCC3)c2)cc1`, the inhibition was 19.8% (inactive).
On to `O=C(CSc1nc(C2CC2)nc2ccccc12)Nc1ccc2c(c1)OCCO2`, for which the inhibition is 38% (active).
For the compound `CCOC(=O)c1ccccc1N1C(=O)C2Sc3[nH]c(=O)sc3C(/C=C/c3ccccc3)C2C1=O` (stereo not drawn), the inhibition was 1.84% (inactive).
With `O=C(Nc1nccs1)c1cc(S(=O)(=O)N2CCOCC2)c(Cl)cc1Cl`, the inhibition is -6.96% (inactive).
Take `CCC(C(=O)OCC(=O)Nc1ccccc1-c1ccccc1)c1ccccc1` (stereo not drawn): the inhibition is 7.25% (inactive).
The same measure for `CC1CCN(S(=O)(=O)c2ccc(S(=O)(=O)NCc3ccco3)cc2)CC1`: 29.6% (active); for `COc1cccc(N2CCN(CC(=O)Nc3ccnn3C3CCCC3)CC2)c1`: 1.78% (inactive).
For `CCO/N=C(/C)c1c(O)cc(-c2ccccc2)n(-c2ccccc2)c1=O`, the inhibition was 7.22% (inactive).
For the compound `Cc1cc(=O)[nH]c(SCc2cccc(F)c2)n1`, the inhibition is 3.14% (inactive).
Regarding `O=C(Nc1ccccc1)Oc1cccc2cccnc12`, the inhibition is 3.18% (inactive).
`COc1ccc(/C=N/N(C)C2=NS(=O)(=O)c3ccccc32)cc1OC`: the inhibition was 12% (inactive).
For `Cc1ccc(NS(=O)(=O)c2ccc(N/N=C/c3ccccc3OCC(=O)O)c([N+](=O)[O-])c2)c(C)c1`, the inhibition was 4.33% (inactive).
The same measure for `Oc1ccc(N=Nc2nccs2)c(O)c1`: 35.3% (active); for `CCC(=O)N1CCC(C(N)=O)(N2CCCCC2)CC1`: -0.67% (inactive); for `Cc1cnc(NC(=O)CSc2nnc(-c3ccccc3)n2Cc2ccccc2)s1`: 7.97% (inactive).
As to `O=C(CCS(=O)(=O)c1ccc(Br)cc1)NCCc1ccc(Cl)cc1`, the inhibition was 25.1% (active).
The same measure for `O=S1(=O)CCOC[C@H](Cc2ccccc2)N1Cc1ccccc1Br`: 4.8% (inactive); for `O=C(NC1CCN(S(=O)(=O)c2ccc(F)cc2)CC1)c1ccccc1`: 2.57% (inactive); for `CC[n+]1c(C)n(-c2ccccc2)c2ccc(NC(C)=O)cc21`: 1.05% (inactive).
For the compound `Cc1ccccc1NC(=O)N1CCCC1C(=O)NCc1ccccc1` (stereo not drawn), the inhibition is 3.76% (inactive).
As to `Cc1ccsc1-c1nc(CSCC(=O)NCCN2CCCC2)c(C)o1`, the inhibition is 0.8% (inactive).
For the compound `O=C(c1cc2c(s1)CCC2)N1CCN(c2ccccc2)CC1`, the inhibition was 1.7% (inactive).
On to `COc1cc(C(=O)N2C(=O)c3cccc(N)c3C2=O)cc(OC)c1OC`, for which the inhibition was 1.13% (inactive).
Take `CCCCNC(=O)N1CCN(S(C)(=O)=O)CC1`: the inhibition is 3.98% (inactive).
As for `O=C(COc1ccc(Cl)cc1)NCCC1=CCCCC1`, the figure is 27.5% (active); as for `O=C(c1cccc(F)c1)N1CCC(O)(c2cccnc2)CC1`, 1.64% (inactive).
With `Cc1ccc(S(=O)(=O)N(CCCN(C)C)Cc2ccc3c(c2)OCO3)cc1`, the inhibition was 1.52% (inactive).
In the case of `Cc1ccc(S(=O)(=O)NCCCn2ccnc2)cc1C(=O)NC(C)C`, the inhibition is 2.08% (inactive).
Consider `COc1ccc(C2(CNC(=O)Cc3ccc(OC)c(OC)c3)CCCC2)cc1`, for which the inhibition is -0.19% (inactive).
On to `C/C(=N\NC(=O)Cc1ccccc1[N+](=O)[O-])c1cccnc1`, for which the inhibition was 4.87% (inactive).
With `Cc1ccc(NC(=S)NCCc2ccc(Cl)cc2)c(C)c1`, the inhibition is 24.7% (active).
With `CCc1nnc(NC(=O)c2nc3nccc(C)n3n2)s1`, the inhibition was 7.37% (inactive).
Take `Cc1ccc(S(=O)(=O)NC2CCCCCC2)cc1`: the inhibition is 11.5% (inactive).
As for `COc1ccc(-c2cn(-c3ccc(C)cc3)c(=O)n2CC(=O)Nc2ccc(OC)c(OC)c2)cc1`, the figure is 2.69% (inactive); as for `CS(=O)(=O)Nc1ccccc1N=C(c1ccccc1)c1ccccc1`, 5.79% (inactive); as for `Cc1ccc(S(=O)(=O)/N=C(/NC(=S)Nc2c(C)n(C)n(-c3ccccc3)c2=O)c2ccccc2)cc1`, 9.33% (inactive).
With `CNC(=O)/C(=C\C=C\c1ccccc1)NC(=O)c1ccc([N+](=O)[O-])cc1`, the inhibition is -3.09% (inactive).
On to `CCc1ccc(S(=O)(=O)Nc2cc3c(cc2N2CCCCC2)n(C)c(=O)c(=O)n3C)cc1`, for which the inhibition was 28.5% (active).
For the compound `O=C(NCCc1ccccc1)c1c[nH]c2ccc(F)cc2c1=O`, the inhibition was 3.36% (inactive).
Consider `O=C(Cn1cnc2ccccc21)Nc1ccccc1-c1ccccc1`, for which the inhibition was 5.45% (inactive).
As for `COc1ccccc1-c1noc(CSc2nc(C)cc(=O)[nH]2)n1`, the inhibition is 1.01% (inactive).
With `C=CC[C@@H](CC(=O)N[C@H](CO)Cc1ccccc1)C(=O)N[C@@H](COC(=O)[C@@H](CC=C)Cc1ccc(F)cc1)Cc1c[nH]c2ccccc12`, the inhibition is -1.64% (inactive).

These data come from PubChem BioAssay AID492953 (The Scripps Research Institute Molecular Screening Center, 2010).
